Inconclusive results are not listed. The source made the active and inactive calls. Unless noted, the call rests on the fitted dose curve; in most records, active means well fitted curve in the direction sought with a large enough effect in the repeat runs; inconclusive means weak or mixed curves; inactive means no such curve, though single readings can be large; an effect the other way counts as inactive or inconclusive.
Assays:
[1] = qHTS assay to identify small molecule antagonists of the sonic hedgehog signaling (Shh) pathway (AID 1259369; calls by dose curve; further: nearly all actives have a fitted effect of over 45% in size; further: potency means the concentration at half of the fitted maximal effect)
Summary of the method: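 Cells are plated and held 4hr at 37 C, compounds (DMSO) are pinned in, conditioned medium is added to stimulate the pathway, and after 24hr luciferase reagent is added for 30min before luminescence is read.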

[2] = biological target: Estrogen receptor beta (Homo sapiens) (UniProt Q92731); assay: qHTS assay to identify small molecule agonists of the estrogen receptor beta (ER-beta) signaling pathway (AID 1259377; active means well fitted activation curve with a large enough effect in the signal ratio in the repeat runs, not every such curve was filed as active; the % refers to the signal ratio)
Summary of the method: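 Read-out: beta-lactamase FRET fluorescence. Cell line: ER-beta-UAS-bla HEK293T in 2% charcoal-stripped FBS. Exposure: 16 hr at 37C. Substrate step: 2 h at room temperature.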

[3] = biological target: Estrogen receptor beta (Homo sapiens) (UniProt Q92731); assay: qHTS assay to identify small molecule antagonists of the estrogen receptor beta (ER-beta) signaling pathway (AID 1259378; active means well fitted inhibition curve with a large enough effect in the signal ratio in the repeat runs, not every such curve was filed as active; the % refers to the signal ratio; further: potency means the concentration at half of the fitted maximal effect)
Summary of the method: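 Antagonist mode: compounds added to beta-lactamase reporter HEK293T ER-beta-UAS cells stimulated with E2 (1nM final), 16 hr at 37C. LiveBLAzer B/G FRET substrate, 2 hours room temperature, fluorescence read-out.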

[4] = qHTS assay to identify small molecule agonists of the androgen receptor (AR) signaling pathway in the presence of an antagonist - cell viability counter screen (AID 1259379);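 further: MDA-kb2 human breast cancer cells carrying an MMTV luciferase reporter; series mostly up to about 92 µM; nearly all actives have a fitted effect of over 25% in size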
Summary of the method: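 Cytotoxicity is assessed by CellTiter-Fluor in MDA-kb2 cells carrying an MMTV-driven luciferase reporter. Cells receive 3.0uM nilutamide plus compounds at 15 concentrations and incubate 16 hr at 37C without CO2 before fluorescence reading.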

[5] = qHTS assay to identify small molecule antagonists of the estrogen receptor beta (ER-beta) signaling pathway - cell viability counter screen (AID 1259382);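 further: HEK293T cells carrying ER-beta-UAS-bla reporter stimulated with estradiol; series mostly up to about 92 µM; nearly all actives have a fitted effect of over 55% in size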
Summary of the method: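 Cytotoxicity counter screen multiplexed with the beta-lactamase antagonist assay: GripTite HEK293T ER-beta-bla cells were treated 16 hr with test chemicals in the presence of 1nM 17-beta-estradiol, and viability was measured by CellTiter-Glo.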

[6] = biological target: Estrogen receptor (Homo sapiens) (UniProt P03372); assay: qHTS assay to identify small molecule agonists of the estrogen receptor alpha (ER-alpha) signaling pathway in the presence of an antagonist (AID 1259383; calls by dose curve; further: nearly all actives have a fitted effect of over 15% in size; further: potency means the concentration at half of the fitted maximal effect; on activation: top concentration of the series differs between compounds)
Summary of the method: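 Agonist-mode confirmation in the presence of the ER antagonist ICI-182,780 at 10.0nM final. Breast-derived VM7Luc4E2 reporter cells were exposed to compounds for 22hr, and ERE-driven luciferase was quantified by luminescence.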

[7] = qHTS assay to identify small molecule agonists of the estrogen receptor alpha (ER-alpha) signaling pathway in the presence of an antagonist - cell viability counter screen (AID 1259386);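 further: series mostly up to about 92 µM; cells exposed to compounds for 22 h at 37 °C before the viability read; nearly all actives have a fitted effect of over 30% in size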
Summary of the method: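 Cytotoxicity was measured in parallel with the ERE-luciferase agonist screen, in the same wells. The cells were VM7Luc4E2, which endogenously express ER-alpha, and treatment was with compounds plus 10.0nM ICI-182,780 for 22hr.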

[8] = biological target: Progesterone receptor (Homo sapiens) (UniProt P06401); assay: qHTS assay to identify small molecule agonists of the progesterone receptor (PR) signaling pathway (AID 1346784; calls by dose curve; further: nearly all actives have a fitted effect of over 30% in size; further: potency means the concentration at half of the fitted maximal effect)
Summary of the method: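 Compounds were tested for PR agonism in HEK 293T cells bearing a beta-lactamase gene under UAS control. Treatment lasted 16 hr at 37C; signal came from fluorescence of a FRET substrate.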

[9] = qHTS assay to identify small molecule antagonists of the progesterone receptor (PR) signaling pathway - cell viability counter screen (AID 1346798); further: series mostly up to about 92 µM; nearly all actives have a fitted effect of over 50% in size
Summary of the method: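 Following a 4 hr attachment, PR-UAS-bla HEK293T cells in charcoal-stripped FBS medium were exposed to compounds with R5020 for 16 hr; CellTiter-Glo was added and luminescence read after 30 min at room temperature.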

[10] = qHTS assay to identify small molecule agonists of the progesterone receptor (PR) signaling pathway - cell viability counter screen (AID 1346799; calls by dose curve; further: nearly all actives have a fitted effect of over 45% in size)
Summary of the method: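 Here, 3,000 PR-UAS-bla HEK293T cells per well were treated with compounds for 16 hr after a 6 hr preincubation at 37C and 5% CO2; cell viability is the CellTiter-Glo luminescence signal.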

[11] = qHTS assay to identify small molecule antagonists of the TGF-beta/Smad signaling pathway - cell viability counter screen (AID 1346824); further: nearly all actives have a fitted effect of over 50% in size
Summary of the method: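 Cytotoxicity counter-screen run in the same wells as the beta-lactamase Smad reporter read: CellTiter-Glo luminescence after 30 min at room temperature. HEK 293T SBE-bla cells had 5 hr compound exposure at 37 C with TGF-beta1 (0.25 ng/mL stock).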

[12] = qHTS assay to identify small molecule agonists of the TGF-beta/Smad signaling pathway - cell viability counter screen (AID 1346829); further: top concentration of the series differs between compounds; nearly all actives have a fitted effect of over 45% in size
Summary of the method: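 Here the cytotoxicity of library compounds is measured in SBE-bla HEK 293T cells treated for 5 hr, using CellTiter-Glo added to wells already read for the beta-lactamase reporter.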

[13] = qHTS assay to identify small molecule agonists of the TGF-beta/Smad signaling pathway (AID 1346859; active means well fitted activation curve with a large enough effect in the signal ratio in the repeat runs, not every such curve was filed as active; the % refers to the signal ratio; further: series mostly up to about 77 µM)
Summary of the method: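 Each well held 4,000 SBE-bla HEK 293T cells incubated overnight before compound addition; 5 hr later the cleavable FRET substrate went on for 2 hr at room temperature, and fluorescence was read at two emissions.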

[14] = biological target: Thyrotropin-releasing hormone receptor (Homo sapiens) (UniProt P34981); assay: qHTS assay to identify small molecule antagonists of the thyrotropin-releasing hormone receptor (TRHR) signaling pathway (AID 1346877; active means well fitted inhibition curve with a large enough effect in the repeat runs, not every such curve was filed as active; further: series mostly up to about 51 µM)
Summary of the method: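 Antagonism is measured as suppression of the calcium response to 1 nM TRH in TRHR-HEK293 cells that have been dye-loaded for 2 h at 37 °C after overnight plating. Each compound is tested at 15 concentrations in triplicate.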

[15] = biological target: Thyrotropin-releasing hormone receptor (Homo sapiens) (UniProt P34981); assay: qHTS assay to identify small molecule agonists of the thyrotropin-releasing hormone receptor (TRHR) signaling pathway (AID 1346891; calls by dose curve; further: potency means the concentration at half of the fitted maximal effect; on activation: series mostly up to about 58 µM)
Summary of the method: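 Screening of agonists relied on calcium signalling in HEK293 cells expressing human TRHR: dye loading 2 h at 37 °C preceded compound addition and a 3-min fluorescence time course.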

[16] = qHTS assay to identify small molecule agonists of the estrogen receptor beta (ER-beta) signaling pathway - cell viability counter screen (AID 1259380); further: nearly all actives have a fitted effect of over 30% in size; further: potency means the concentration at half of the fitted maximal effect
Summary of the method: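 Cytotoxicity is measured in parallel with the reporter screen: after 16 hr compound exposure at 37C and a 2 hr LiveBLAzer step, CellTiter-Glo is added to the same ER-beta-UAS-bla HEK293T wells and luminescence read after 30 min.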

[17] = biological target: Androgen receptor (Homo sapiens) (UniProt P10275); assay: qHTS assay to identify small molecule agonists of the androgen receptor (AR) signaling pathway in the presence of an antagonist (AID 1259381; calls by dose curve; further: nearly all actives have a fitted effect of over 15% in size; further: potency means the concentration at half of the fitted maximal effect)
Summary of the method: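 Agonist-mode confirmation screen: human MDA-kb2 cells stably expressing luciferase under an MMTV promoter bearing AR and GR response elements, co-treated with 3.0uM nilutamide (final). Luminescence measured after 16hr compound incubation.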

[18] = qHTS assay to identify small molecule agonists or antagonists of the thyroid stimulating hormone receptor (TSHR) signaling pathway - wild type cell line counter screen (AID 1259384; calls by dose curve)
Summary of the method: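 Counter screen in untransfected Hek293: compounds (15-point titration, triplicate) plus phosphodiesterase inhibitor Ro20-1724 added after 18 h plating; 30 min RT. Intracellular cAMP via competitive d2/cryptate immunoassay, 1 h incubation.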

[19] = biological target: Thyrotropin receptor (Homo sapiens) (UniProt P16473); assay: qHTS assay to identify small molecule antagonists of the thyroid stimulating hormone receptor (TSHR) signaling pathway (AID 1259385; calls by dose curve; further: nearly all actives have a fitted effect of over 20% in size)
Summary of the method: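 Antagonist mode: compound-treated TSHR-expressing HEK293 cells were stimulated with 1.5 ng/mL TSH (final) in presence of Ro20-1724 for 30 min at RT. HTRF cAMP detection after 1 h; each compound tested at 15 concentrations, triplicate.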

[20] = biological target: Progesterone receptor (Homo sapiens) (UniProt P06401); assay: qHTS assay to identify small molecule antagonists of the progesterone receptor (PR) signaling pathway (AID 1346795; active means well fitted inhibition curve with a large enough effect in the signal ratio in the repeat runs, not every such curve was filed as active; the % refers to the signal ratio)
Summary of the method: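 In HEK293T cells bearing the PR-UAS-bla reporter, compound effects on promegestone-driven (1 nM) beta-lactamase expression are assessed after 16 hr using a fluorescent FRET substrate incubated 2 hr at room temperature.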

Measured: Potency

Sequence of Thyrotropin-releasing hormone receptor (Homo sapiens) (P34981 whole entry, looked up): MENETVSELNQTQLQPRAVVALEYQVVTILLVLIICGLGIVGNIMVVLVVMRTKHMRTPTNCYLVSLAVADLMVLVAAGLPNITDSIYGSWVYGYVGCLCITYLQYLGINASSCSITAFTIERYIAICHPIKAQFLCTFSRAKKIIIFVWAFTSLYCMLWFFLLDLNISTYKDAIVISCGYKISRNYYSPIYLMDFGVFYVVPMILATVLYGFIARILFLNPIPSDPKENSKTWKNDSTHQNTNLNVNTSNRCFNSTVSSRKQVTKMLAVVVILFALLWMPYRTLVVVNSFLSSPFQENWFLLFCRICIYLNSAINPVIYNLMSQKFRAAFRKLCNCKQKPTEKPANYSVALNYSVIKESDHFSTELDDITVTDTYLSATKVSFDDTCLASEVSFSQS
Sequence of Progesterone receptor (Homo sapiens) (P06401 whole entry, looked up): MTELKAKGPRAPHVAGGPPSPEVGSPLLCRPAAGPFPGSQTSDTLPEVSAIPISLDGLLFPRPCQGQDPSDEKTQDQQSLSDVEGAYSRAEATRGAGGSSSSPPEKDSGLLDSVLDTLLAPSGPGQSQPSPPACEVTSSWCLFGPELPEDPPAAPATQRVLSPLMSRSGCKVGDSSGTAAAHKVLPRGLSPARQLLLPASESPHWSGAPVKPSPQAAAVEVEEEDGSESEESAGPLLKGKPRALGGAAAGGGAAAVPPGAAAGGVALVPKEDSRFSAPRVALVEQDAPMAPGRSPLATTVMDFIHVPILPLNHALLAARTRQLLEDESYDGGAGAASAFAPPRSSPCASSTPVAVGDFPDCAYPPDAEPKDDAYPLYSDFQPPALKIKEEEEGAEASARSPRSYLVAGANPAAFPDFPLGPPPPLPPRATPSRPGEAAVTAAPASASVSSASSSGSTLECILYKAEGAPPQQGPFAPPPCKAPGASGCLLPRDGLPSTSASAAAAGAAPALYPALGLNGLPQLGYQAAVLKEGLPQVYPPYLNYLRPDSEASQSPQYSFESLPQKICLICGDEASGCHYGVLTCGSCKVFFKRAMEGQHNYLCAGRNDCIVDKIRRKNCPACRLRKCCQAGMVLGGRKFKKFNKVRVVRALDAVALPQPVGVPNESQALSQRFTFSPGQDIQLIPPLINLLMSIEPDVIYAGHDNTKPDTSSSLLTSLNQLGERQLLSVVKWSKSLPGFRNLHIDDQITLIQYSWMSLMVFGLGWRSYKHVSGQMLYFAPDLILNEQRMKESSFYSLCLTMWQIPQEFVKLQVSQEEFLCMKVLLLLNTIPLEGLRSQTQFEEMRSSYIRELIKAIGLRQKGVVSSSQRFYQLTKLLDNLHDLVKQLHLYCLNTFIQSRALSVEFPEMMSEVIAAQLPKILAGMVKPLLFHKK
Sequence of Androgen receptor (Homo sapiens) (P10275 whole entry, looked up): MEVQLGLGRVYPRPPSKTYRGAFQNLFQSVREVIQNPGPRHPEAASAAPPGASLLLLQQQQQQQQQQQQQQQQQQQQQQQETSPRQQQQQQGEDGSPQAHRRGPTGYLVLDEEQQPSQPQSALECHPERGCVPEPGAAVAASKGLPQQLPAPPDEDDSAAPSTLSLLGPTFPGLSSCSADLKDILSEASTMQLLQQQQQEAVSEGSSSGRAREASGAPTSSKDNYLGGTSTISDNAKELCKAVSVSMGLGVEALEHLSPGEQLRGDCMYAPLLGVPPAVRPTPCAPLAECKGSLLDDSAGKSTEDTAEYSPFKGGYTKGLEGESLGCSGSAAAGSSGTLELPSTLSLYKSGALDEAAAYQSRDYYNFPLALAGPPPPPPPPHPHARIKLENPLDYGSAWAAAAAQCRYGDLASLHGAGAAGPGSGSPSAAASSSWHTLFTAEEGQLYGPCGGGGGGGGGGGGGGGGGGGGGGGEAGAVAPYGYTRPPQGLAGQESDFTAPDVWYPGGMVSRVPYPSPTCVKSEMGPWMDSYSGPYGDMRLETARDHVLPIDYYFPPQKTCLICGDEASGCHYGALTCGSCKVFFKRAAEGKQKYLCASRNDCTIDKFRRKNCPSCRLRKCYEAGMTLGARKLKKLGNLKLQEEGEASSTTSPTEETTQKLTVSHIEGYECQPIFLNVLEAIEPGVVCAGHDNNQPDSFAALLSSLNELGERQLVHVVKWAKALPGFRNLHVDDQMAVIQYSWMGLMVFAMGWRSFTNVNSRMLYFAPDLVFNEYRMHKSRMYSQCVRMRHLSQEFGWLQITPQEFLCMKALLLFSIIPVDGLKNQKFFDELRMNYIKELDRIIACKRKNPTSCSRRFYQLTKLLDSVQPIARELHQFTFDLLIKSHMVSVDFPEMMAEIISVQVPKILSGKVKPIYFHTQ
Sequence of Estrogen receptor beta (Homo sapiens) (Q92731 whole entry, looked up): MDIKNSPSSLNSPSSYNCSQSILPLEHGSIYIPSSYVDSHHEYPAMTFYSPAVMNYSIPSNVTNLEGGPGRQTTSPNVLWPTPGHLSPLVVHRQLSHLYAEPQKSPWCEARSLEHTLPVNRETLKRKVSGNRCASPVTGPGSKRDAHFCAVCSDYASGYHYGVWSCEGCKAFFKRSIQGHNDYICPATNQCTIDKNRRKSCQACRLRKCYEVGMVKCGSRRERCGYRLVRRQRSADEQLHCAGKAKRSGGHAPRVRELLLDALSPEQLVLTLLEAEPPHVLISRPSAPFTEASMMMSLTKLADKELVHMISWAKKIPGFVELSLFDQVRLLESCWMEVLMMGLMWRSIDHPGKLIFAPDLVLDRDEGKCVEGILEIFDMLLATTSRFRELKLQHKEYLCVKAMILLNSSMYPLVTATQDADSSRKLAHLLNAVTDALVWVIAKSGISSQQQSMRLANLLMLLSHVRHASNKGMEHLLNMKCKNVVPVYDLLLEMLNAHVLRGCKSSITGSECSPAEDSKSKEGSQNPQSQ
Sequence of Estrogen receptor (Homo sapiens) (P03372 whole entry, looked up): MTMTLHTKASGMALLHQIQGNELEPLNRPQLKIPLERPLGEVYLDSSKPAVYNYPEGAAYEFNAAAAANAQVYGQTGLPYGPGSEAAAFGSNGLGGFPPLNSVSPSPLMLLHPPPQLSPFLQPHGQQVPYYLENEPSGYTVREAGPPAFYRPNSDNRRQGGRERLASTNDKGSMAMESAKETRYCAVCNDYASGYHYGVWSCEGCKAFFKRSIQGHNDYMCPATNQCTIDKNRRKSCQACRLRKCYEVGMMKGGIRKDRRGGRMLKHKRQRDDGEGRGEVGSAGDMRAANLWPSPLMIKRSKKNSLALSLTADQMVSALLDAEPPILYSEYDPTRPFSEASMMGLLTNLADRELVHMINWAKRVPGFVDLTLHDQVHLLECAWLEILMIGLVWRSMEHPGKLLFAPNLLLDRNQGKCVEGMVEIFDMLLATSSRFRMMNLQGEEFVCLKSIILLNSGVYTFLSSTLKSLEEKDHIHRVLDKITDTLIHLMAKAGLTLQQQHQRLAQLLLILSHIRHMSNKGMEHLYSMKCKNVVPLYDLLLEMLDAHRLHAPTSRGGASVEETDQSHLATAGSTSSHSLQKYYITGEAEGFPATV
Sequence of Thyrotropin receptor (Homo sapiens) (P16473 whole entry, looked up): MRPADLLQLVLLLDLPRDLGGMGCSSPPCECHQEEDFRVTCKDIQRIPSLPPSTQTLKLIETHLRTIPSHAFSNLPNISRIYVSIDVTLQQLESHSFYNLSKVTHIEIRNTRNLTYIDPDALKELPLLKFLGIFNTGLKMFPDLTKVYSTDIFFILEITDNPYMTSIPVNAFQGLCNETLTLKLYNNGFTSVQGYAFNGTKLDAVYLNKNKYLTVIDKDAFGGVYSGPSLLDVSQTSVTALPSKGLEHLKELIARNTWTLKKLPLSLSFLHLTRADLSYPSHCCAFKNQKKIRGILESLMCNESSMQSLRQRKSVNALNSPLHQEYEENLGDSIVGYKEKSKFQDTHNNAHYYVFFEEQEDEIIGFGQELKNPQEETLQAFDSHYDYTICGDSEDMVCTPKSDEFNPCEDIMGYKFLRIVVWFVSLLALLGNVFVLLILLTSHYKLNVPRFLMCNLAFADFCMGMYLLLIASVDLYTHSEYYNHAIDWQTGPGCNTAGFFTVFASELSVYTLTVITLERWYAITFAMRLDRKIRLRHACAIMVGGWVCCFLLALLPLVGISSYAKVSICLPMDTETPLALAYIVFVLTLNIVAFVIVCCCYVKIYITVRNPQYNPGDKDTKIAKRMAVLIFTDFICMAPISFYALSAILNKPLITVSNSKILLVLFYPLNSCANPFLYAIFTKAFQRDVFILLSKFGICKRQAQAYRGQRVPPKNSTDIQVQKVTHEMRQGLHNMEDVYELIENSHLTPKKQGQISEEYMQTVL

CCCCCCCCOC(=O)CCCCCCCCC(=O)OCCCCCCCC
inactive: [1] | [2] | [3] | [4] | [5] | [6] | [7] | [8] | [9] | [10] | [11] | [12] | [13] | [14] | [15]

O=C1CCN(c2ccccc2)N1
inactive: [1] | [2] | [4] | [6] | [18] | [19] | [10] | [11] | [12] | [13] | [14] | [15]
active: [16] 21.8 µM | [17] 30.7 µM

O=C(CC(=O)C(F)(F)F)c1ccccc1
active: [6] 9.83 µM | [8] 8.76 µM | [15] 39.5 µM
inactive: [1] | [2] | [4] | [5] | [18] | [7] | [20] | [9] | [11] | [12] | [13]

CCc1nnc(NS(=O)(=O)c2ccc(N)cc2)s1
inactive: [1] | [2] | [3] | [4] | [5] | [18] | [19] | [7] | [8] | [20] | [9] | [11] | [12] | [13]

CCC(=O)c1ccc2c(c1)N(CCCN(C)C)c1ccccc1S2
inactive: [1] | [2] | [17] | [7] | [9] | [10] | [11] | [12] | [13] | [14] | [15]
active: [3] 26.6 µM | [16] 29.8 µM

Cc1ccc(C=O)s1
inactive: [2] | [3] | [4] | [16] | [5] | [7] | [8] | [20] | [9] | [11] | [12] | [13] | [14] | [15]
active: [1] 48.6 µM

CCOC(=O)CS
active: [1] 19.9 µM | [8] 3.15 µM
inactive: [2] | [4] | [18] | [19] | [20] | [9] | [11] | [12] | [13] | [14] | [15]

CC1=CC(=O)CC(C)(C)C1=O
inactive: [1] | [2] | [3] | [4] | [5] | [6] | [18] | [19] | [7] | [8] | [9] | [11] | [12] | [13] | [14] | [15]

COC(=O)/C=C(/C)N
inactive: [1] | [3] | [4] | [16] | [17] | [5] | [6] | [18] | [19] | [7] | [8] | [20] | [9] | [11] | [12] | [13] | [14] | [15]

Reference: PubChem BioAssay (Tox21)
